DAX1 inh-1: DAX1 (NR0B1) inhibition, primary screen; HEK293T StAR-luciferase reporter, SF-1/DAX-1 repression relief; inhibition, % at 6.8 µM; 370,000 compounds, 1.1% hits;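 active = inhibition above the mean over all tested compounds plus 3 SD, cut at about 3.6% in these data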;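 also: higher inhibition means more luminescence from relief of DAX-1 repression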
ssDAF-12 act: activators of S. stercoralis DAF-12 nuclear receptor; HEK293 ssDAF-12/GRIP1 lit1-tk-luc reporter, luminescence; % of 3 µM dafachronic acid response; activation, % at 6.8 µM; 370,000 compounds, 1% hits; AID 652126;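 active = activation above the mean over all tested compounds plus 3 SD, cut at about 0.9% in these data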
hcDAF-12 act: H. contortus DAF-12 activation, primary screen. activation, % at 6.8 µM. 370,000 compounds, 1.4% hits. HEK293 hcDAF-12 lit1-tk-luc reporter, luminescence; 0% DMSO, 100% Δ7-dafachronic acid;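 active = activation above the mean of all tested compounds plus 3 SD, cut at about 5.5% in these data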
DAX1 inh-2: inhibitors of human orphan nuclear receptor DAX1 (NR0B1); HEK293 Gal4-DAX1 luciferase reporter, luminescence; P51843; inhibition, % at 6.75 µM; 340,000 compounds, 0.99% hits;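 active = inhibition above the mean over all tested compounds plus 3 SD, cut at about 4.2% in these data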;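 also: inhibition shows as a rise in luminescence from relieved DAX1 repression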
Target sequence (P51843 207-470 limits assumed): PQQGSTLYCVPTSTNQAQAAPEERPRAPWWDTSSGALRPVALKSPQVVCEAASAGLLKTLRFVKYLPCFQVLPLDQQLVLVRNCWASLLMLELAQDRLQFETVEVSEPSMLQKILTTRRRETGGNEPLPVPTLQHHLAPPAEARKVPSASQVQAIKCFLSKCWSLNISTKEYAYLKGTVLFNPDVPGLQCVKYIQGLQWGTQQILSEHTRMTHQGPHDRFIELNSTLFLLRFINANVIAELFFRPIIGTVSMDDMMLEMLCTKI
hgDAF12 agonist: hgDAF-12 agonism, primary luciferase screen. HEK293 GAL4-hgDAF12 UAS-luciferase reporter, agonist luminescence; normalized to butyrate control. activation, % at 6.8 µM. 370,000 compounds, 1.8% hits. AID 687014;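 active = activation above a cutoff set at the mean of all screened compounds plus 3 SD, cut at about 10% in these data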
DAX1 conf: NR0B1 (human) inhibition, confirmation; shares compounds with DAX1 inh-1; HEK293T StAR-promoter luciferase reporter, SF-1/DAX-1 repression; inhibition, % at 6.8 µM; 2,400 compounds, 87% hits; AID 652134;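 active = inhibition above the average of every tested compound plus 3 SD, cut at about 3.8% in these data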;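 also: active compounds raise luminescence by relieving repression of the StAR reporter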
SF1 mutant ctr: nonselective inhibitor or artifact in SF-1 mutant DAX1 counter-screen; 2,400 compounds, 78% hits; shares compounds with DAX1 inh-1; HEK293 StAR-luciferase, SF-1 AF2 mutant, luminescence; inhibition, % at 6.8 µM; AID 652136;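 active = inhibition above the mean of all tested compounds plus 3 SD, cut at about 3% in these data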
LXR ag: activates human LXR-beta, counter-screen for hcDAF-12 agonists; shares compounds with hcDAF-12 act; HEK293 Gal4-LXR tk-luc reporter, luminescence, 24 h; normalized: DMSO 0%, positive control 100%; activation, % at 6.8 µM; 3,400 tested, under 10 active; AID 743027;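 active = mean percent activation of the reporter above a cutoff set as the average over tested compounds plus their standard deviation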
Target sequence (P55055 whole entry, looked up, the tested form may be a part): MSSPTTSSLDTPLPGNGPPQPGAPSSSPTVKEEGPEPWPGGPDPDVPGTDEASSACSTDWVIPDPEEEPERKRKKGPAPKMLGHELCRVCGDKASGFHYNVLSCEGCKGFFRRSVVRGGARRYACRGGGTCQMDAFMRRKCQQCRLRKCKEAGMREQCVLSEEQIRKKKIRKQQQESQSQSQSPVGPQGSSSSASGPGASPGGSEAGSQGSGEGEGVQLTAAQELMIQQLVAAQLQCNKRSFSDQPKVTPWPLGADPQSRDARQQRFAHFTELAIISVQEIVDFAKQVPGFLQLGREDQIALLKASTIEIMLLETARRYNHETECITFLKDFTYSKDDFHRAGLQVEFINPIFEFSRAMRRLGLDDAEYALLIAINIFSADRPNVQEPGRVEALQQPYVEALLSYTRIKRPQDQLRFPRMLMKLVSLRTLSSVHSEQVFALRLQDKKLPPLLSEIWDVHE
hcDAF12 conf: confirmation of H. contortus DAF-12 agonists; activation, % at 6.8 µM; shares compounds with hcDAF-12 act; 3,400 compounds, 61% hits; AID 743032; HEK293 hcDAF-12 lit1-tk-luc reporter, luminescence; % of Δ7-dafachronic acid response;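 active = mean activation across triplicate tests above the threshold derived from the earlier primary screen, cut at about 5.5% in these data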
hgDAF12 ag: hgDAF-12 agonism, confirmation assay | activation, % at 6.8 µM | 3,300 compounds, 80% hits | HEK293 GAL4-hgDAF12 luciferase reporter, agonist mode; percent of butyrate response | AID 743050 | shares compounds with hgDAF12 agonist;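 active = mean activation over triplicate wells above the hit cutoff derived from the earlier primary screen, cut at about 11% in these data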
LXRb DAF12 ctr: activates human LXR-beta, counter-screen for DAF-12 agonists. shares compounds with hgDAF12 agonist. HEK293 Gal4-LXR luciferase reporter, 24 h. activation, % at 6.8 µM. 3,300 tested, under 10 active;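 active = mean activation of the triplicate above a set limit carried over from the primary screen, none filed active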
Hits are given with their value. Sampled rows, rich in hits. Any-hit rate of the full collection: about 4.1%.

How did CC(C)c1ccc(NC(=O)c2ccccc2NC(=O)C2CC=CCC2C(=O)O)cc1 (stereo not given) do in these assays?
DAX1 inh-1: 8.3; ssDAF-12 act: inactive; hcDAF-12 act: inactive; DAX1 inh-2: 5.5; hgDAF12 agonist: 15; DAX1 conf: inactive; SF1 mutant ctr: 3.6; hgDAF12 ag: inactive; LXRb DAF12 ctr: inactive

How did CC(=O)Nc1ccc2nc(-c3ccccc3)cn2c1 do in these assays?
DAX1 inh-1: 6.0; ssDAF-12 act: inactive; hcDAF-12 act: inactive; DAX1 inh-2: inactive; hgDAF12 agonist: 21; DAX1 conf: 10.0; SF1 mutant ctr: 6.6; hgDAF12 ag: 17; LXRb DAF12 ctr: inactive

How did CCN(CC)c1ccc(NC(=O)c2cccnc2)cc1 do in these assays?
DAX1 inh-1: inactive; ssDAF-12 act: inactive; hcDAF-12 act: inactive; DAX1 inh-2: inactive; hgDAF12 agonist: inactive

Results for CC1Cc2ccccc2N1C(=O)/C=C/c1cccc(F)c1 (stereo not given) ?
DAX1 inh-1: 6.1; ssDAF-12 act: inactive; hcDAF-12 act: inactive; DAX1 inh-2: inactive; hgDAF12 agonist: 16.2; DAX1 conf: 7.6; SF1 mutant ctr: 6.9; hgDAF12 ag: 15.5; LXRb DAF12 ctr: inactive

What do the screens show for `O=C(Cc1c[nH]c2ccccc12)Nc1ccc(Nc2cccnc2)cc1`?
DAX1 inh-1: inactive; ssDAF-12 act: inactive; hcDAF-12 act: inactive; hgDAF12 agonist: inactive

What do the screens show for `O=C(NCc1ccc(Cl)cc1)C1CCCN(c2ncccn2)C1` (stereo not given)?
DAX1 inh-1: inactive; ssDAF-12 act: inactive; hcDAF-12 act: inactive; hgDAF12 agonist: inactive

Results for O=C(N/N=C\c1cn[nH]c1-c1ccccc1)c1cccnc1 ?
DAX1 inh-1: inactive; ssDAF-12 act: inactive; hcDAF-12 act: inactive; DAX1 inh-2: inactive; hgDAF12 agonist: inactive

How did COc1ccc(C(=O)Nc2nc3ccccc3c(=O)[nH]2)cc1 do in these assays?
DAX1 inh-1: 6.3; ssDAF-12 act: 1.1; hcDAF-12 act: 6.9; DAX1 inh-2: inactive; hgDAF12 agonist: 19; DAX1 conf: 14; SF1 mutant ctr: 8.8; LXR ag: inactive; hcDAF12 conf: inactive; hgDAF12 ag: 17; LXRb DAF12 ctr: inactive

Results for CC(=O)NC1CCCCN(C(C)C)C1=O (stereo not given) ?
DAX1 inh-1: inactive; ssDAF-12 act: inactive; hcDAF-12 act: inactive; hgDAF12 agonist: inactive

How did CCc1ccc(C2=NN(C(C)=O)C(c3ccco3)C2)cc1 (stereo not given) do in these assays?
DAX1 inh-1: 4.9; ssDAF-12 act: inactive; hcDAF-12 act: inactive; DAX1 inh-2: inactive; hgDAF12 agonist: 15; DAX1 conf: 9.5; SF1 mutant ctr: 5.5; hgDAF12 ag: 15; LXRb DAF12 ctr: inactive

Results for O=[N+]([O-])c1cc(Cl)ccc1-c1nc(-c2ccccc2)no1 ?
DAX1 inh-1: 4.7; ssDAF-12 act: 4.0; hcDAF-12 act: 11; DAX1 inh-2: 4.5; hgDAF12 agonist: 25; DAX1 conf: 14; SF1 mutant ctr: 7.7; LXR ag: inactive; hcDAF12 conf: 9.9; hgDAF12 ag: 18; LXRb DAF12 ctr: inactive

What do the screens show for `COc1ccc(-c2nnc(SCC(C)C)o2)cc1`?
DAX1 inh-1: 4.8; ssDAF-12 act: inactive; hcDAF-12 act: inactive; DAX1 inh-2: inactive; hgDAF12 agonist: 23; DAX1 conf: 8.2; SF1 mutant ctr: 3.4; hgDAF12 ag: 22; LXRb DAF12 ctr: inactive

Results for O=C(c1ccccc1)N1N=C(c2ccccc2)CC1c1ccccc1 (stereo not given) ?
DAX1 inh-1: inactive; ssDAF-12 act: inactive; hcDAF-12 act: inactive; DAX1 inh-2: inactive; hgDAF12 agonist: inactive

How did Clc1ccc(-c2nnc(SCc3cccc4ccccc34)n2Cc2ccco2)cc1 do in these assays?
DAX1 inh-1: inactive; ssDAF-12 act: inactive; hcDAF-12 act: inactive; hgDAF12 agonist: inactive

How did O=C(Nc1ccc(F)cc1)OCc1cn(Cc2ccccc2F)nn1 do in these assays?
DAX1 inh-1: inactive; ssDAF-12 act: inactive; hcDAF-12 act: inactive; hgDAF12 agonist: inactive

How did COC(=O)c1[nH]c2c(c1C)C(=O)CC(c1ccccc1)C2 (stereo not given) do in these assays?
DAX1 inh-1: inactive; ssDAF-12 act: inactive; hcDAF-12 act: inactive; DAX1 inh-2: inactive; hgDAF12 agonist: inactive

What do the screens show for `O=C(Nc1ccc(Cl)cc1)c1ccc(Br)cc1F`?
DAX1 inh-1: 7.5; ssDAF-12 act: inactive; hcDAF-12 act: 9.6; DAX1 inh-2: inactive; hgDAF12 agonist: 18; DAX1 conf: 11; SF1 mutant ctr: 7.5; LXR ag: inactive; hcDAF12 conf: inactive; hgDAF12 ag: 20; LXRb DAF12 ctr: inactive

Results for CCCC#Cc1ccc(CC[C@H]2O[C@H]3CC[C@@H](CO)O[C@H]3C[C@H]2NC(=O)CN2CCOCC2)cc1 ?
DAX1 inh-1: inactive; ssDAF-12 act: inactive; hcDAF-12 act: inactive; hgDAF12 agonist: inactive

Results for COc1cccc(-c2cc(C(=O)NC3CCCC3)no2)c1 ?
DAX1 inh-1: 5.0; ssDAF-12 act: inactive; hcDAF-12 act: inactive; DAX1 inh-2: inactive; hgDAF12 agonist: 19.9; DAX1 conf: 9.9; SF1 mutant ctr: 5.3; hgDAF12 ag: 16.4; LXRb DAF12 ctr: inactive

What do the screens show for `Cc1ccc(SCc2nc(N)nc(Nc3ccccc3C)n2)cc1C`?
DAX1 inh-1: inactive; ssDAF-12 act: inactive; hcDAF-12 act: inactive; DAX1 inh-2: inactive; hgDAF12 agonist: inactive

What do the screens show for `Cc1csc(SCc2nnc(-c3ccccc3Br)o2)n1`?
DAX1 inh-1: 6.5; ssDAF-12 act: inactive; hcDAF-12 act: inactive; DAX1 inh-2: inactive; hgDAF12 agonist: 16; DAX1 conf: 14; SF1 mutant ctr: 8.2; hgDAF12 ag: 17; LXRb DAF12 ctr: inactive

Bioassay records deposited in PubChem by The Scripps Research Institute Molecular Screening Center.
